Active and inactive are the calls of the source. The calls were made as follows: active = hit-call score of the fitted dose curve at least 0.9, where 1 is the maximum; inactive = score below 0.9.

A short description of the assay: ATG_GLI_CIS: Attagene CIS-FACTORIAL HepG2 Assay for human Zinc Finger Protein GLI1 (AID 2282945). The conditions noted are these: HepG2, Attagene cis-factorial reporter mRNA, GLI element; actives raise or lower the signal. Here is the method:
ATG_CIS is a cell-based, multiplexed-readout assay that uses HepG2, a human liver cell line, with measurements taken at 24 hours after chemical dosing in a 24-well plate.ATG_GLI_CIS is one of 52 assay component(s) measured or calculated from the ATG_CIS assay. It is designed to make measurements of mRNA induction, a form of inducible reporter, as detected with fluorescence intensity signals by Reverse transcription polymerase chain reaction (RT-PCR) and Capillary electrophoresis technology.Data from the assay component ATG_GLI_CIS was analyzed into 1 assay endpoint. This assay endpoint, ATG_GLI_CIS, was analyzed with bidirectional fitting relative to DMSO as the negative control and baseline of activity. Using a type of inducible reporter, measures of mRNA for gain or loss-of-signal activity can be used to understand the reporter gene at the transcription factor-level as they relate to the gene GLI1. Furthermore, this assay endpoint can be referred to as a primary readout, because this assay has produced multiple assay endpoints where this one serves a reporter gene function. To generalize the intended target to other relatable targets, this assay endpoint is annotated to the dna binding intended target family, where the subfamily is zinc finger.
Human liver HepG2 cells are transiently transfected with multiple reporter transcription units (MRTUs) in 6-well plates using FuGene 6 reagent (Roche; 3 ml FuGene/1 mg DNA). The MRTU constructs are regulated by a cis-regulating element (promoter). […] A major difference between the CIS and TRANS system is that in CIS activities of endogenous TFs are measured, whereas the TRANS assay evaluates changes in activities of exogenous, chimeric NR-Gal4 proteins. […] At the end of 24 hour incubation, total RNA was isolated using TriZol reagent (Invitrogen). The isolated RNA is then reverse-transcribed using oligo(dT) primer and Mo-MLV reverse transcriptase (Invitrogen) with DNAse I (Ambion) treatment for 30 min. The one-tenth of the produced cDNA was amplified by PCR using Taq DNA polymerase (Invitrogen) and two reporter sequence-specific primers. The PCR products were fluorescently labeled by primer extension with 6-arboxyfluorescein (6-FAM) 5'-labeled reporter sequence-specific primer (2 min at 95 C, 20 s at 68 C and 10 min at 72 C) and these products were digested with 5U of HpaI (New England Biolabs) for 2h at 37 C. The fragments were purified using Qiaquick PCR columns (Qiagen), analyzed on an ABI 3130xL genetic analyzer (Applied Biosystems) with peak positions identified by using a set of X-rhodamine (ROX)-labeled MapMarker1000 molecular weight standards (BioVentures). The raw capillary electrophoresis data was processed using Attagraph software (Attagene).
For `CC=Cc1ccc2c(c1)OCO2`, the result was inactive.

Consider `COc1cc(OC)c(OC)cc1C=O`, for which the molecule was called inactive. For the molecule `COC(C)(C)CCC[C@H](C)C/C=C/C(C)=C/C(=O)OC(C)C`, the AC50 is 145 µM (active). Turning to `CCOC(=O)COc1ccc(Cl)cc1Cl`, the result was inactive. `CCCCOC(=O)CCC(=O)OCCCC`: the molecule was called inactive.

For `ClC1=C(Cl)[C@]2(Cl)[C@@H]3[C@@H](Cl)[C@H](Cl)C[C@@H]3[C@@]1(Cl)C2(Cl)Cl`, the result was inactive.

In the case of `CC(C)COP(=O)(OCC(C)C)OCC(C)C`, the molecule was called inactive. `CNC(=N[N+](=O)[O-])NCC1CCOC1` (stereo not given): the call was inactive.

As to `CCOP(=O)(OCC)OCC`, the molecule was classed as inactive. Same read-out and setting: next, `[Cl-].[Cl-].[Cl-].[Yb+3]`: “inactive”. On to `Cc1cc(C)c(C2=C(OC(=O)CC(C)(C)C)C3(CCCC3)OC2=O)c(C)c1`, for which the AC50 is 163 µM (active). With `Nc1ccccc1`, the molecule was classed as inactive.

Take `CCCCCCCCCCCCCCCC[N+](C)(C)C`: the call was inactive.

In the case of `CC(C)C(=O)Cl`, the result was inactive.

As to `N#CCCCl`, the molecule was called inactive. `Oc1ccc(C2(c3ccc(O)cc3)c3ccccc3-c3ccccc32)cc1`: the AC50 is 19.1 µM (active).

As for `CC(Cc1ccc(C(C)(C)C)cc1)CN1C[C@@H](C)O[C@@H](C)C1` (stereo not given in full), the call was inactive.

For `O=[N+]([O-])c1ccc(Cl)cc1`, the call was inactive. Turning to `CCCCCc1cc(O)cc(O)c1`, the outcome was inactive. Still for that read-out and setting: next, `c1ccc(P(c2ccccc2)c2ccccc2)cc1`: “inactive”. The same measure, in the same setting: next, `O=S(=O)(O)OOS(=O)(=O)O`: “inactive”. Consider `C=C(Cl)Cl`, for which the outcome was inactive. For `CNC(=O)Oc1cc(C)c(SC)c(C)c1`, the result was inactive.

In the case of `C=COCCCl`, the outcome was inactive.

Take `O=[N+]([O-])c1cc([N+](=O)[O-])c2ccccc2c1`: the result was inactive. In the case of `CC1CCC(=O)O1` (stereo not given), the outcome was inactive. Same read-out and setting: under `COc1ccc(CO)cc1` stands “inactive”; under `CCC(C)(C)O`, “inactive”; under `C=CCc1ccc(OC(=O)Cc2ccccc2)c(OC)c1`, “inactive”. As to `CCOC(=O)NC(=S)Nc1ccccc1NC(=S)NC(=O)OCC`, the molecule was called inactive. Turning to `CN(N=O)c1ccccc1`, the molecule was called inactive. `C[C@]12CC[C@H]3[C@@H](CC[C@@]45O[C@@H]4C(O)=C(C#N)C[C@]35C)[C@@H]1CC[C@@H]2O`: the result was inactive.

On to `C[C@]12CCC(=O)C(O)=C1CC[C@@H]1[C@@H]2CC[C@]2(C)C(=O)CC[C@@H]12`, for which the molecule was classed as inactive. On the same count and under the same terms, next, `ClCCCCCCCl`: “inactive”; `O=C=Nc1ccccc1`: “inactive”. Still for that read-out and setting: next, `ClCC(Cl)Cl`: “inactive”. In the case of `CCC(C)c1cc([N+](=O)[O-])cc([N+](=O)[O-])c1OC(=O)C=C(C)C` (stereo not given), the AC50 is 24.8 µM (active).

For the molecule `Cc1ncc(C[n+]2csc(CCO)c2C)c(N)n1`, the molecule was called inactive. For `N#CCCCCC#N`, the outcome was inactive. On the same count and under the same terms, next, `C[N+](C)(C)CC(=O)[O-]`: “inactive”.

Broadly, the AC50 is the concentration at which the activity in the assay is half-maximal.
